Inconclusive results are not listed. The source made the active and inactive calls. The call rests on the fitted dose curve; in most records, active means well fitted curve in the direction sought with a large enough effect; inconclusive means small, poorly fitted or top-dose-only effect, or another doubt; inactive means no such curve, though single readings can be large; an effect the other way counts as inactive or inconclusive.
What was measured:
[1] = Primary qHTS for inhibitors of nuclear receptor binding SET domain protein 2 (NSD2) in an isogenic RCH-ACV NSD2 p.E1099K mutant (9B) (AID 1645876); further: nearly all actives have a fitted effect of over 70% in size; further: potency means the concentration at half of the fitted maximal effect
[2] = molecular target: Glutathione peroxidase 1 (Homo sapiens) (UniProt P07203); assay: Primary qHTS Assay for Inhibitors of Recombinant Selenoprotein Glutathione Peroxidase 1 (GPX1) (AID 1845191); further: nearly all actives have a fitted effect of over 65% in size; on activity, negative = inhibition: on the % scale 0 is the no-effect control and ±100 the full control effect
Summary of the method: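 GPX1 10 nM, GR 100 nM, GSH 1 mM, NADPH 0.5 mM, CHP 0.5 mM (final). 30-min cpd preincubation, RT. Ex340/Em450 read t=0, t=15 min.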

[3] = molecular target: Phospholipid hydroperoxide glutathione peroxidase GPX4 (Homo sapiens) (UniProt P36969); assay: Primary qHTS Assay for Inhibitors of Recombinant Selenoprotein Glutathione Peroxidase 4 (GPX4) (AID 1845192); further: nearly all actives have a fitted effect of over 65% in size; on activity change, negative = inhibition: on the % scale 0 is the no-effect control and ±100 the full control effect
Summary of the method: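 qHTS, GR-coupled: GPX4 200 nM + cpd 30 min RT → GSH 1 mM, NADPH 0.5 mM, GR 100 nM → CHP 0.5 mM start; fluor 340/450 at t0 and t15 min; no-enzyme wells as control.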

[4] = molecular target: Luciferin 4-monooxygenase (Photinus pyralis) (UniProt P08659); assay: Primary firefly luciferase (FLuc) qHTS assay for identification of artifact compounds. (AID 1845220); conditions: outcome: dose series up to 54.1 µM unless noted; further: nearly all actives have a fitted effect of over 60% in size;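 on activity change, negative = inhibition: plate controls were DMSO vehicle for no effect and no enzyme for full effect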
Summary of the method: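 Reaction readout was CCD-imaged luminescence, taken 5 min after adding 10 nM purified firefly enzyme to compound-treated wells holding 10 uM luciferin and ATP in pH 7.6 buffer.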

[5] = Primary fluorescence-based thiol-reactive (MSTI) qHTS assay for identification of artifact compounds. (AID 1845221);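 further: thiol-reactive compounds lower the probe fluorescence signal; nearly all actives have a fitted effect of over 65% in size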
Summary of the method: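 In PBS pH 7.4 with 2% DMSO, each compound met 4 uM MSTI for one hour at ambient temperature, shielded from light, before fluorescence detection.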

[6] = system: Nanoluciferase (engineered Oplophorus gracilirostris luciferase); assay: Primary Nanoluciferase (NLuc) qHTS assay for identification of artifact compounds. (AID 1845222);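 further: NLuc secreted into diluted conditioned medium of S16 cells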
Summary of the method: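 Concentration-response data were obtained by luminescence after 5 min with Nano-Glo substrate at 1:100. The enzyme was diluted S16 NLuc-expressing cell medium, preincubated with compound for 15 min at RT. Curves were fitted with a 4-parameter Hill model.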

CRL-7250 = normal cell line; assay: Cytotoxic Profiling of Annotated Libraries Using Quantitative High-Throughput Screening (AID 1296008); conditions: Five cell lines viability, CellTiter-Glo ATP luminescence, 48-72 h; max response: hits give low values; further: nearly all actives have a fitted effect of over 60% in size; further: potency means the concentration at half of the fitted maximal effect; on max response: on the % scale 0 is the no-effect control and ±100 the full control effect
Summary of the method: (§1)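 Compounds were pin-transferred onto cells and incubated 48 or 72 hr at 37 degree Celsius, 95% humidity. CellTiter-Glo was added, plates sat 10 min at room temperature, then ATP-coupled luminescence was imaged as the viability read-out.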

HEK293 = assay: as above; conditions: Five cell lines viability, CellTiter-Glo ATP luminescence, 48-72 h; max response: hits give low values
Summary of the method: as §1

HaCat = assay: as above; conditions: Five cell lines viability, CellTiter-Glo ATP luminescence, 48-72 h; max response: hits give low values
Summary of the method: as §1

KB-3-1 = assay: as above; conditions: Five cell lines viability, CellTiter-Glo ATP luminescence, 48-72 h; max response: hits give low values
Summary of the method: as §1

NIH3T3 = assay: as above; conditions: Five cell lines viability, CellTiter-Glo ATP luminescence, 48-72 h; max response: hits give low values
Summary of the method: as §1

C33A = assay: Primary qHTS to identify gynecologic anti-cancer compounds using libraries of approved drugs and bioactive compounds (AID 1345084); conditions: Gynecologic cancer cell panel viability, ATPlite luminescence, 48 h; series mostly up to 57.5 µM; further: nearly all actives have a fitted effect of over 55% in size; further: potency means the concentration at half of the fitted maximal effect
Summary of the method: (§2)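 Five-concentration response, 48 h; readout is ATP-driven luciferase luminescence.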

CASKI = assay: as above; conditions: Gynecologic cancer cell panel viability, ATPlite luminescence, 48 h; series mostly up to 57.5 µM
Summary of the method: as §2

Es-2 = assay: as above; conditions: Gynecologic cancer cell panel viability, ATPlite luminescence, 48 h; series mostly up to 57.5 µM
Summary of the method: as §2

Hek293T = assay: as above; conditions: Gynecologic cancer cell panel viability, ATPlite luminescence, 48 h, control line for the selectivity index; series mostly up to 57.5 µM
Summary of the method: as §2

OV90 = assay: as above; conditions: Gynecologic cancer cell panel viability, ATPlite luminescence, 48 h; series mostly up to 57.5 µM
Summary of the method: as §2

Tov-21-G = assay: as above; conditions: Gynecologic cancer cell panel viability, ATPlite luminescence, 48 h; series mostly up to 57.5 µM
Summary of the method: as §2

[7] = Primary qHTS for inhibitors of nuclear receptor binding SET domain protein 2 (NSD2) in an RCH-ACV wild type WT cells (2C) (AID 1645877); further: nearly all actives have a fitted effect of over 70% in size; further: potency means the concentration at half of the fitted maximal effect
PA-1 = assay: Primary qHTS to identify gynecologic anti-cancer compounds using libraries of approved drugs and bioactive compounds (AID 1345084); conditions: Gynecologic cancer cell panel viability, ATPlite luminescence, 48 h; series mostly up to 57.5 µM; further: nearly all actives have a fitted effect of over 55% in size; further: potency means the concentration at half of the fitted maximal effect
Summary of the method: as §2

Tov112D = assay: as above; conditions: Gynecologic cancer cell panel viability, ATPlite luminescence, 48 h; series mostly up to 57.5 µM
Summary of the method: as §2

Sequence of Glutathione peroxidase 1 (Homo sapiens) (P07203 whole entry, looked up): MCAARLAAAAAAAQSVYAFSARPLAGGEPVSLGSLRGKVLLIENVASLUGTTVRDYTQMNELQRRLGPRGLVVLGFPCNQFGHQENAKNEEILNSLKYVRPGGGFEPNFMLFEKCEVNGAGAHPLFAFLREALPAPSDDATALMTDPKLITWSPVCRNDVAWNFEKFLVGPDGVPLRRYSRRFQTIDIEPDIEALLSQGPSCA
Sequence of Phospholipid hydroperoxide glutathione peroxidase GPX4 (Homo sapiens) (P36969 whole entry, looked up): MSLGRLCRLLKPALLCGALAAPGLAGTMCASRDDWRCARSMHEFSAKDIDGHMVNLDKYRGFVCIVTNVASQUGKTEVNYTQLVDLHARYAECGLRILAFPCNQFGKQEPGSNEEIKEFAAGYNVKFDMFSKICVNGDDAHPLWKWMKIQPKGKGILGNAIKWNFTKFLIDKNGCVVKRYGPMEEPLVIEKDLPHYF

COC1CC(O[C@H]2CC[C@@]3(C)C(CCC4C3CC[C@]3(C)[C@@H](C5=CC(=O)OC5)CC[C@]43O)C2)OC(C)C1O (stereo partly specified)
inactive: Potency [2] | Potency [3] | outcome [4] | Potency [5] | Potency [6] | max response (NIH3T3) -0.0473%
active: Potency [1] 14.2 nM | Potency (CRL-7250) 31.7 nM | Potency (HEK293) 79.6 nM | Potency (HaCat) 178 nM | Potency (KB-3-1) 159 nM | Potency (C33A) 100 nM | Potency (CASKI) 141 nM | Potency (Es-2) 158 nM | Potency (Hek293T) 141 nM | Potency (OV90) 0.398 µM | Potency (Tov-21-G) 89.1 nM

COC1CC(O[C@H]2CC[C@]3(C=O)C4CC[C@]5(C)[C@@H](C6=CC(=O)OC6)CC[C@]5(O)[C@@H]4CC[C@@H]3C2)OC(C)C1O[C@@H]1O[C@H](CO)[C@@H](O[C@@H]2O[C@H](CO)[C@@H](O)[C@H](O)[C@H]2O)[C@H](O)[C@H]1O (stereo partly specified)
inactive: Potency [2] | Potency [3] | activity change, negative = inhibition [4] 0.154% [at 11.6 µM] | activity change, negative = thiol reactive [5] -23.5% [at 11.5 µM] | activity, negative = inhibition [6] 1.46% [at 11.6 µM] | max response (NIH3T3) 3.23%
active: Potency [1] 77.4 nM | Potency [7] 123 nM | Potency (CRL-7250) 123 nM | Potency (HEK293) 219 nM | Potency (HaCat) 873 nM | Potency (KB-3-1) 174 nM | Potency (C33A) 178 nM | Potency (Es-2) 398 nM | Potency (Hek293T) 447 nM | Potency (OV90) 1.58 µM | Potency (PA-1) 447 nM | Potency (Tov-21-G) 224 nM | Potency (Tov112D) 112 nM

C[C@H]1O[C@@H](n2cnc3c(N)ncnc32)C[C@@H]1O
inactive: Potency [1] | Potency [7] | Potency [2] | Potency [3] | outcome [4] | Potency [5] | Potency [6] | max response (CRL-7250) 0.373% | max response (HEK293) 0.909% | max response (HaCat) 3.49% | outcome (KB-3-1) | max response (NIH3T3) 1.47% | Potency (C33A) | Potency (CASKI) | Potency (Es-2) | Potency (Hek293T) | Potency (OV90) | Potency (PA-1) | Potency (Tov-21-G) | Potency (Tov112D)

CO[C@H]1[C@@H](O)[C@@H](C)O[C@@H](O[C@@H]2C=C3C(OC(C)=O)CC4(O)C(CC[C@]5(C)[C@@H](C6=CC(=O)OC6)CC[C@]45O)[C@@]3(C)CC2)[C@@H]1O (stereo partly specified)
active: Potency [1] 48.3 nM | Potency [7] 85.8 nM | Potency (CRL-7250) 137 nM | Potency (HEK293) 86.2 nM | Potency (HaCat) 2430 nM | Potency (KB-3-1) 385 nM | Potency (C33A) 178 nM | Potency (CASKI) 2820 nM | Potency (Es-2) 447 nM | Potency (Hek293T) 251 nM | Potency (OV90) 2.51 µM | Potency (PA-1) 316 nM | Potency (Tov-21-G) 282 nM | Potency (Tov112D) 100 nM
inactive: Potency [2] | Potency [3] | outcome [4] inactive [at 25.7 µM] | Potency [5] | Potency [6] | max response (NIH3T3) -11.7%

— PubChem BioAssay (NCATS)
